The structures appear in SMILES notation. Calls of active or inactive are those of the source.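 The calls were made as follows, unless noted: active = visual image review flags a hit and inhibition of aggregation exceeds 20%; inconclusive = visual hit but inhibition at or below 20%; inactive = no hit on visual image review.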

The nature of the first experiment: inhibitors of mutant huntingtin aggregation, primary screen, imaging, exon1htt(103Q)mCFP cells, high-content imaging (AID 483).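 Also: compound exposure lasted 3 days before fixation.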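 As to nuclei count: percent of the per-plate median nuclei count of sample wells.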 The conditions noted are these: exon1htt(103Q)mCFP cell line, aggregate imaging, at 2 µM; inhibition of aggregation: stronger effect = higher value; nuclei count: measured here: cell count, toxicity.
Turning to `CN(C)S(=O)(=O)c1ccc(C(=O)N2CCCC2c2nc3ccccc3s2)cc1` (stereo not given), the nuclei count is 97.5% and the inhibition of aggregation is 4% (inactive).

In the case of `CC1=C(C(=O)OC(C)C)C(C2CC=CCC2)NC(=O)N1` (stereo not given), the nuclei count worked out at 93% and the inhibition of aggregation is 17.1% (inactive).

As for `COc1ccc(OC)c(C2CC(=O)NC(SC)=C2C#N)c1` (stereo not given), the inhibition of aggregation was -13.5% (inactive) and the nuclei count was 114%.

`CC1(C(=O)NC2CCCCC2)CCC(=O)N1Cc1cccs1` (stereo not given): the nuclei count is 104% and the inhibition of aggregation is 1.4% (inactive).

In the case of `NC(=O)c1c(NC(=O)Cc2cccs2)sc2c1CCC2`, the nuclei count was 109% and the inhibition of aggregation was 12.6% (inactive).

As to `CC(=O)Nc1cccc(NC(=O)C2CCCN2C(=O)Nc2ccc(C)cc2)c1` (stereo not given), the inhibition of aggregation was 0.5% (inactive) and the nuclei count is 89.4%.

With `COc1ccc2[nH]c(=O)c(CN(CCO)S(=O)(=O)c3ccc4c(c3)OCCO4)cc2c1`, the inhibition of aggregation is 7.9% (inactive) and the nuclei count came to 105%.

Regarding `Cn1c(=O)c2c(nc(NCC3CCCO3)n2C)n(C)c1=O` (stereo not given), the nuclei count came to 108% and the inhibition of aggregation is -10.3% (inactive).

Turning to `COc1cccc(-c2csc3nc[nH]c(=O)c23)c1`, the nuclei count worked out at 98.7% and the inhibition of aggregation is -18.2% (inactive).

For the molecule `COC(=O)Cn1c2ccccc2c2nc(C)sc21`, the nuclei count was 106% and the inhibition of aggregation was -14.3% (inactive).

Take `CCOC(=O)c1ccc(-n2c(C)nc3c(cnn3-c3ccccc3C)c2=O)cc1`: the inhibition of aggregation was -46.9% (inactive) and the nuclei count turned out to be 102%.

In the case of `Cc1ccc(S(=O)(=O)C2(C(=O)Nc3cccnc3)CC2)cc1`, the nuclei count was determined as 93.3% and the inhibition of aggregation was 14.7% (inactive).

For the molecule `CC(=O)N1CCN(S(=O)(=O)c2ccc(S(=O)(=O)NC3CC3)cc2)CC1`, the nuclei count was 99.7% and the inhibition of aggregation was 0.7% (inactive).

As to `COc1ccc(CCNc2oc(-c3ccccc3OC)nc2C#N)cc1`, the nuclei count stood at 86.1% and the inhibition of aggregation is 4% (inactive).

For `COc1ccc(-n2c(Cc3cccn3C)nnc2SCC(=O)Nc2cccc(Cl)c2)cc1`, the inhibition of aggregation is 22.4% (inactive) and the nuclei count is 85.2%.

Take `COc1ccc(OC)c(-n2nnnc2SCC(=O)NCc2ccc3c(c2)OCO3)c1`: the nuclei count was found to be 101% and the inhibition of aggregation is -18.9% (inactive).

As for `CC1CCc2nn(CC(=O)NCc3ccc(F)cc3)cc2C1` (stereo not given), the nuclei count is 112% and the inhibition of aggregation was -5.6% (inactive).

As to `CC1CN(C2CCCCC2)c2nc3c(c(=O)[nH]c(=O)n3C)n2C1` (stereo not given), the nuclei count was 77.6% and the inhibition of aggregation is -5.5% (inactive).

Take `Cc1ccc(Nc2nc(Oc3ccc(=O)[nH]n3)nc(N(C)C)n2)cc1`: the nuclei count came to 101% and the inhibition of aggregation is 13.2% (inactive).

Turning to `O=C(Nc1ccc(F)cc1)N(Cc1ccco1)Cc1cc2cc3c(cc2[nH]c1=O)OCO3`, the inhibition of aggregation is 6.1% (inactive) and the nuclei count stood at 96.6%.

As for `COc1cccc(C(=O)Nc2c(C(N)=O)oc3ccccc23)c1`, the nuclei count was determined as 89.2% and the inhibition of aggregation was 28.5% (inactive).

In the case of `O=C(C1CCCN1S(=O)(=O)c1cccc2cccnc12)N1CCn2c1nc1ccccc12` (stereo not given), the inhibition of aggregation was -15.8% (inactive) and the nuclei count turned out to be 117%.

Turning to `O=C(NCCSCc1ccco1)Nc1cccc(Cl)c1`, the inhibition of aggregation was -7.7% (inactive) and the nuclei count is 99.9%.

For `CC(=O)Nc1nc2c(c3c1c(=O)oc1ccccc13)CC(C)CC2` (stereo not given), the nuclei count turned out to be 61.9% and the inhibition of aggregation was 14.7% (inactive).

For the molecule `O=c1/c(=C/c2ccco2)sc2nc(-c3ccccc3Br)nn12`, the nuclei count is 107% and the inhibition of aggregation was 14.2% (inactive).

In the case of `CCOC(=O)Cn1c(S(=O)(=O)Cc2ccccc2)nc2ccccc21`, the nuclei count came out at 110% and the inhibition of aggregation was -22.5% (inactive).

On to `CCn1c(SCC(=O)Nc2ccccc2F)nc2c(c1=O)SC(C)C2` (stereo not given), for which the inhibition of aggregation is -3.7% (inactive) and the nuclei count worked out at 104%.

For the molecule `Nc1cccc2c1C(=O)N(c1ccccc1)C2=O`, the nuclei count amounted to 87.9% and the inhibition of aggregation is -6% (inactive).

Consider `COCCn1c(=O)[nH]c2cc(C(=O)N3CCN(Cc4ccc5c(c4)OCO5)CC3)ccc2c1=O`, for which the inhibition of aggregation is -2% (inactive) and the nuclei count was 122%.

For `O=C(Cn1nnc(-c2ccc(S(=O)(=O)N3CCCC3)cc2)n1)NCC1CCCO1` (stereo not given), the inhibition of aggregation was 7.6% (inactive) and the nuclei count stood at 95%.

On to `O=C(CN(Cc1ccco1)C(=O)c1cc(=O)[nH]c2ccccc12)Nc1ccccc1Br`, for which the inhibition of aggregation was 11.6% (inactive) and the nuclei count came out at 103%.

Take `c1nc(NCC2(N3CCOCC3)CCCCC2)c2ccsc2n1`: the nuclei count was 93% and the inhibition of aggregation was -2.2% (inactive).

On to `CC1CCCN(S(=O)(=O)c2ccc(C(=O)Nc3nnc(-c4ccccc4Cl)o3)cc2)C1` (stereo not given), for which the inhibition of aggregation was 10.5% (inactive) and the nuclei count is 111%.

Consider `O=C(OCN1C(=O)c2ccccc2C1=O)c1ccc2c(=O)n3c(nc2c1)CCC3`, for which the inhibition of aggregation was 29.8% (inactive) and the nuclei count was 79.3%.

With `Cc1cc(C)n2nc(SCc3nc4ccccc4[nH]3)nc2n1`, the nuclei count is 103% and the inhibition of aggregation is -29.8% (inactive).

`Cc1ccc(S(=O)(=O)NCCSc2nnnn2-c2ccc(C(N)=O)cc2)cc1`: the inhibition of aggregation was 2.1% (inactive) and the nuclei count was found to be 115%.

For `CC1(C)Cc2c(sc3c2c(=N)n(Cc2ccco2)c(=O)n3Cc2ccccc2)CO1`, the nuclei count was found to be 101% and the inhibition of aggregation was 12% (inactive).

As to `CC1=C(C(=O)NCc2ccccn2)C2(CCC(C)CC2)OC1=O` (stereo not given), the inhibition of aggregation is 16.1% (inactive) and the nuclei count worked out at 91.3%.

As for `Cc1nnc(SC(=O)N2c3ccccc3Sc3ccccc32)s1`, the nuclei count stood at 99.9% and the inhibition of aggregation was 39.8% (active).

As for `Cc1ccnc(NC(=O)C2CCCN(S(=O)(=O)c3cnc[nH]3)C2)c1` (stereo not given), the inhibition of aggregation is 39.4% (active) and the nuclei count was found to be 84.3%.

A short description of a further experiment: inhibitors of E-selectin induction by TNFa, primary screen, imaging, HUVEC, immunofluorescence, MLSMR starter and 10KST1 sets (AID 487;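 active = visually confirmed hit in the image check and inhibition above 20%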;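 as to inhibition: signal is fraction of cell area covered by stained E-selectin grains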;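 as to nuclei count: 100% = median nuclei count of all wells on the same plate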). The conditions noted are these: HUVEC TNFalpha-induced E-selectin immunofluorescence imaging, at 2 µM; inhibition: stronger effect = higher value; nuclei count: measured here: cell number, toxicity.
As to `CN(C)S(=O)(=O)c1ccc(C(=O)N2CCCC2c2nc3ccccc3s2)cc1` (stereo not given), the nuclei count turned out to be 102% and the inhibition was -82.5% (inactive).

Regarding `CC1=C(C(=O)OC(C)C)C(C2CC=CCC2)NC(=O)N1` (stereo not given), the inhibition is 35.9% (inactive) and the nuclei count was found to be 98.9%.

As to `COc1ccc(OC)c(C2CC(=O)NC(SC)=C2C#N)c1` (stereo not given), the inhibition is -23.1% (inactive) and the nuclei count was found to be 117%.

As for `CC1(C(=O)NC2CCCCC2)CCC(=O)N1Cc1cccs1` (stereo not given), the inhibition was -78.3% (inactive) and the nuclei count amounted to 130%.

In the case of `NC(=O)c1c(NC(=O)Cc2cccs2)sc2c1CCC2`, the inhibition was -43% (inactive) and the nuclei count was found to be 150%.

As to `CC(=O)Nc1cccc(NC(=O)C2CCCN2C(=O)Nc2ccc(C)cc2)c1` (stereo not given), the nuclei count turned out to be 111% and the inhibition was -3.5% (inactive).

In the case of `COc1ccc2[nH]c(=O)c(CN(CCO)S(=O)(=O)c3ccc4c(c3)OCCO4)cc2c1`, the inhibition is 24.9% (inactive) and the nuclei count was 98.9%.

Turning to `Cn1c(=O)c2c(nc(NCC3CCCO3)n2C)n(C)c1=O` (stereo not given), the inhibition is -102% (inactive) and the nuclei count was found to be 122%.

As to `COc1cccc(-c2csc3nc[nH]c(=O)c23)c1`, the nuclei count is 97.9% and the inhibition is -72.4% (inactive).

`COC(=O)Cn1c2ccccc2c2nc(C)sc21`: the inhibition was -59.3% (inactive) and the nuclei count came to 125%.

Take `CCOC(=O)c1ccc(-n2c(C)nc3c(cnn3-c3ccccc3C)c2=O)cc1`: the inhibition is 11.9% (inactive) and the nuclei count came out at 108%.

For the molecule `Cc1ccc(S(=O)(=O)C2(C(=O)Nc3cccnc3)CC2)cc1`, the inhibition was -126% (inactive) and the nuclei count was determined as 98.8%.

With `CC(=O)N1CCN(S(=O)(=O)c2ccc(S(=O)(=O)NC3CC3)cc2)CC1`, the nuclei count worked out at 112% and the inhibition is 33.9% (inactive).

With `COc1ccc(CCNc2oc(-c3ccccc3OC)nc2C#N)cc1`, the inhibition is -19.1% (inactive) and the nuclei count was determined as 88.6%.

Regarding `COc1ccc(-n2c(Cc3cccn3C)nnc2SCC(=O)Nc2cccc(Cl)c2)cc1`, the inhibition is 1.8% (inactive) and the nuclei count is 116%.

On to `COc1ccc(OC)c(-n2nnnc2SCC(=O)NCc2ccc3c(c2)OCO3)c1`, for which the inhibition is -26.8% (inactive) and the nuclei count worked out at 109%.

`CC1CCc2nn(CC(=O)NCc3ccc(F)cc3)cc2C1` (stereo not given): the nuclei count turned out to be 119% and the inhibition was -72.4% (inactive).

In the case of `CC1CN(C2CCCCC2)c2nc3c(c(=O)[nH]c(=O)n3C)n2C1` (stereo not given), the inhibition is 4.4% (inactive) and the nuclei count is 108%.

In the case of `Cc1ccc(Nc2nc(Oc3ccc(=O)[nH]n3)nc(N(C)C)n2)cc1`, the nuclei count worked out at 111% and the inhibition is -65.6% (inactive).

For `O=C(Nc1ccc(F)cc1)N(Cc1ccco1)Cc1cc2cc3c(cc2[nH]c1=O)OCO3`, the inhibition was 15.9% (inactive) and the nuclei count worked out at 102%.

Turning to `COc1cccc(C(=O)Nc2c(C(N)=O)oc3ccccc23)c1`, the nuclei count came to 121% and the inhibition was -34.6% (inactive).

Regarding `O=C(C1CCCN1S(=O)(=O)c1cccc2cccnc12)N1CCn2c1nc1ccccc12` (stereo not given), the inhibition was -28.6% (inactive) and the nuclei count came to 124%.

`O=C(NCCSCc1ccco1)Nc1cccc(Cl)c1`: the nuclei count was found to be 115% and the inhibition was -67.4% (inactive).

Consider `CC(=O)Nc1nc2c(c3c1c(=O)oc1ccccc13)CC(C)CC2` (stereo not given), for which the inhibition is 13.1% (inactive) and the nuclei count stood at 82.7%.

As for `O=c1/c(=C/c2ccco2)sc2nc(-c3ccccc3Br)nn12`, the nuclei count stood at 118% and the inhibition is -34.7% (inactive).

Consider `CCOC(=O)Cn1c(S(=O)(=O)Cc2ccccc2)nc2ccccc21`, for which the inhibition is -135% (inactive) and the nuclei count was 127%.

In the case of `CCn1c(SCC(=O)Nc2ccccc2F)nc2c(c1=O)SC(C)C2` (stereo not given), the nuclei count was determined as 117% and the inhibition is -2% (inactive).

With `Nc1cccc2c1C(=O)N(c1ccccc1)C2=O`, the inhibition is 13.9% (inactive) and the nuclei count amounted to 107%.

In the case of `COCCn1c(=O)[nH]c2cc(C(=O)N3CCN(Cc4ccc5c(c4)OCO5)CC3)ccc2c1=O`, the inhibition is -20.8% (inactive) and the nuclei count worked out at 115%.

For the molecule `O=C(Cn1nnc(-c2ccc(S(=O)(=O)N3CCCC3)cc2)n1)NCC1CCCO1` (stereo not given), the nuclei count was 112% and the inhibition was -7.7% (inactive).

Take `O=C(CN(Cc1ccco1)C(=O)c1cc(=O)[nH]c2ccccc12)Nc1ccccc1Br`: the inhibition was 10.6% (inactive) and the nuclei count was 105%.

In the case of `c1nc(NCC2(N3CCOCC3)CCCCC2)c2ccsc2n1`, the inhibition is 20.6% (inactive) and the nuclei count amounted to 87.7%.

Consider `CC1CCCN(S(=O)(=O)c2ccc(C(=O)Nc3nnc(-c4ccccc4Cl)o3)cc2)C1` (stereo not given), for which the inhibition is -16.5% (inactive) and the nuclei count stood at 110%.

Regarding `O=C(OCN1C(=O)c2ccccc2C1=O)c1ccc2c(=O)n3c(nc2c1)CCC3`, the nuclei count worked out at 96.4% and the inhibition is 74.4% (inactive).

Turning to `Cc1cc(C)n2nc(SCc3nc4ccccc4[nH]3)nc2n1`, the nuclei count worked out at 117% and the inhibition is -21.3% (inactive).

Take `Cc1ccc(S(=O)(=O)NCCSc2nnnn2-c2ccc(C(N)=O)cc2)cc1`: the inhibition was -14.3% (inactive) and the nuclei count amounted to 111%.

As for `CC1(C)Cc2c(sc3c2c(=N)n(Cc2ccco2)c(=O)n3Cc2ccccc2)CO1`, the nuclei count was 112% and the inhibition was -27.8% (inactive).

For the molecule `CC1=C(C(=O)NCc2ccccn2)C2(CCC(C)CC2)OC1=O` (stereo not given), the inhibition was 19.6% (inactive) and the nuclei count came to 110%.

Regarding `Cc1nnc(SC(=O)N2c3ccccc3Sc3ccccc32)s1`, the inhibition is 27.8% (inactive) and the nuclei count came out at 107%.

Regarding `Cc1ccnc(NC(=O)C2CCCN(S(=O)(=O)c3cnc[nH]3)C2)c1` (stereo not given), the nuclei count stood at 110% and the inhibition is -81.7% (inactive).

The values above are taken from PubChem BioAssay.
